Results published in PubChem BioAssay.
A number with no mark means an inactive call. For some assays here: Measured potencies and affinities stand elsewhere. Calls of active or inactive are those of the source. Unless noted, the rule behind the calls is not given here.

Assays:
[1] = antimalarial activity against Dd2 strain (AID 2302;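 active = growth inhibition above 50% at the single 2 µM test dose, taken to imply half-maximal potency below 2 µM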;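 note: 0% = DMSO untreated growth and 100% = chloroquine plus artemisinin killed control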); conditions: P. falciparum Dd2 in RBCs, LDH growth readout, 72 h; at 2 µM; stronger effect = higher value
[2] = HepG2 cytotoxicity, primary screen, cytotoxicity control for P. falciparum antimalarial project, cell-based, ATP luminescence (AID 2303;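 active = inhibition above 50%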;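 note: 0% = DMSO wells and 100% = digitonin-killed cells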); conditions: HepG2 viability, 24-48 h, at 10 µM, stronger effect = higher value
[3] = biological target: L-lactate dehydrogenase (Plasmodium falciparum (isolate CDC / Honduras)) (UniProt Q27743); assay: PfLDH activity inhibition – cell lysate, 3D7 strain, counter-screen for P. falciparum growth inhibition project (AID 2304);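 note: 0% = vehicle and 100% = reference inhibitor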; conditions: P. falciparum 3D7 crude extract, LDH APAD/NBT absorbance; at 2 µM; stronger effect = higher value
Chain of L-lactate dehydrogenase (Plasmodium falciparum (isolate CDC / Honduras)) (Q27743 whole entry, looked up): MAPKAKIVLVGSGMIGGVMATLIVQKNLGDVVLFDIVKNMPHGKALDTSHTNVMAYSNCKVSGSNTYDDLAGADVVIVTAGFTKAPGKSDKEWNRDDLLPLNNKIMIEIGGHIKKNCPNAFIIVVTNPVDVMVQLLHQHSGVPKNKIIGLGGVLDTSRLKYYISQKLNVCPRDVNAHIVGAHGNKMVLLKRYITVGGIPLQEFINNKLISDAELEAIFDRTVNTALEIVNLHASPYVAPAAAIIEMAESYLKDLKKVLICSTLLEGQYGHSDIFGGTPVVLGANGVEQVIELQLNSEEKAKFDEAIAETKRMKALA

[4] = inhibition of 3D7 malaria parasite growth – strain 3D7 (AID 2306);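 note: 0% = DMSO wells and 100% = chloroquine plus artemisinin control wells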; conditions: P. falciparum 3D7 erythrocytic growth, LDH absorbance, 72 h; at 2 µM; stronger effect = higher value
[5] = biological target: Calcium-dependent protein kinase 1 (Plasmodium falciparum (isolate 3D7)) (UniProt P62344); assay: PfCDPK1 kinase inhibitors, biochemical, TCAMS library (AID 1159585; cut-off not given, nearly all actives have IC50 up to about 0.98 µM;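 note: inhibitors leave more ATP so luminescence rises with inhibition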); conditions: recombinant PfCDPK1, Kinase-Glo ATP depletion luminescence
Chain of Calcium-dependent protein kinase 1 (Plasmodium falciparum (isolate 3D7)) (P62344 whole entry, looked up): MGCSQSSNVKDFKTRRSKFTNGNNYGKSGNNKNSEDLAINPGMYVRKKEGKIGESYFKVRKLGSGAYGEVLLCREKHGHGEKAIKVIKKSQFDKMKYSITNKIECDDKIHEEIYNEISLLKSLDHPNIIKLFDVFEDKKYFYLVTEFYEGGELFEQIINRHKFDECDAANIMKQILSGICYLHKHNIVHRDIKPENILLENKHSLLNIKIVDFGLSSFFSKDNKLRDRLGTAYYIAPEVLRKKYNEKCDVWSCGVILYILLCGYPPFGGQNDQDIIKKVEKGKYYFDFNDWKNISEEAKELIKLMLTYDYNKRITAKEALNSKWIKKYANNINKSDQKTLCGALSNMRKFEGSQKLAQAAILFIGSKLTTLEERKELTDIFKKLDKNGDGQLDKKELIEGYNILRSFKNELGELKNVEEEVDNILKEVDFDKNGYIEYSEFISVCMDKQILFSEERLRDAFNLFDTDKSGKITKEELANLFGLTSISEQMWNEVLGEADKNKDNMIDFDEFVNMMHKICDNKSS

[6] = biological target: Plasmodium falciparum protein kinase 6 (PK6, PF3D7_1337100) (UniProt Q8IDW1); assay: PfPK6 kinase inhibitors, biochemical, TCAMS library (AID 1159586); conditions: recombinant PfPK6, Kinase-Glo ATP depletion luminescence
Chain of Plasmodium falciparum protein kinase 6 (PK6, PF3D7_1337100) (Q8IDW1 1-305): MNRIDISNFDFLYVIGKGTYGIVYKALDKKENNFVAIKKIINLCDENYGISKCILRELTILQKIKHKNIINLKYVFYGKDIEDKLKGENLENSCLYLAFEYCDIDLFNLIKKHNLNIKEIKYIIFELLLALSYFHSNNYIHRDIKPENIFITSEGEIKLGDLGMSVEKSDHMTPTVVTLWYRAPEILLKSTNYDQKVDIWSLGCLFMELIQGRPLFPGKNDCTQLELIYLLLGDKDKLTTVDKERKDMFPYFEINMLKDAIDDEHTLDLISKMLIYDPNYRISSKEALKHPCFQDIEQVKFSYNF

[7] = biological target: Protein kinase 7 (PK7), Plasmodium falciparum 3D7 (PF3D7_0213400) (UniProt Q7YTF7); assay: inhibition of Plasmodium PK7 catalytic activity – biochemical, TCAMS antimalarial set, Kinase-Glo luminescence (AID 1159587); conditions: recombinant PfPK7, Kinase-Glo ATP depletion luminescence
Chain of Protein kinase 7 (PK7), Plasmodium falciparum 3D7 (PF3D7_0213400) (Q7YTF7 1-343): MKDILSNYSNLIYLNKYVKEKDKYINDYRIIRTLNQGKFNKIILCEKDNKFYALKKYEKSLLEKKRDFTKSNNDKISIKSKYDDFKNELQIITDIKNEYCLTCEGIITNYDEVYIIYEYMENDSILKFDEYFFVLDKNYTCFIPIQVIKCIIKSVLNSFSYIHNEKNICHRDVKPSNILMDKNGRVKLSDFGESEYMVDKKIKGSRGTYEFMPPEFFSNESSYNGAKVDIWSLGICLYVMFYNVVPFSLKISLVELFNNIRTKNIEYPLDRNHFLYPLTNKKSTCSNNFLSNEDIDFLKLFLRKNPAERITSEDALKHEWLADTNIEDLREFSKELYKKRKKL

[8] = biological target: Calcium-dependent protein kinase 4 (Plasmodium falciparum (isolate 3D7)) (UniProt Q8IBS5); assay: PfCDPK4 kinase inhibitors, biochemical, TCAMS library (AID 1159588; cut-off not given, nearly all actives have IC50 up to about 0.91 µM); conditions: recombinant PfCDPK4, Kinase-Glo ATP depletion luminescence
Chain of Calcium-dependent protein kinase 4 (Plasmodium falciparum (isolate 3D7)) (Q8IBS5 whole entry, looked up): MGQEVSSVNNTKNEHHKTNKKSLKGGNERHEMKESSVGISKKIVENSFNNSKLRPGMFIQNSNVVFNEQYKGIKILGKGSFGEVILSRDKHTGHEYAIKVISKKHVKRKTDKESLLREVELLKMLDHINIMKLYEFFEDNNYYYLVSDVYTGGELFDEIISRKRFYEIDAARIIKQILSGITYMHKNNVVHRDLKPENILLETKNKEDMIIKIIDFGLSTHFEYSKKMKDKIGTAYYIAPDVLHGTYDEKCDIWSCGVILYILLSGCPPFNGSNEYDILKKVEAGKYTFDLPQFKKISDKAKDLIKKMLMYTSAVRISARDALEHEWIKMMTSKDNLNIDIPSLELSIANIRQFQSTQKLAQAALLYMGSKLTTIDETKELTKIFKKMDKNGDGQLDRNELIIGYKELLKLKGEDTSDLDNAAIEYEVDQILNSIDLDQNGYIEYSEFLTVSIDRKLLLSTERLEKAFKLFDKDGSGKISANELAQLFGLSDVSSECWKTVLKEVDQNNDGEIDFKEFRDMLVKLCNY

| SMILES | growth inhibition [1] | inhibition [2] | inhibition [3] [%] | growth inhibition [4] | outcome [5] | outcome [6] | outcome [7] | outcome [8] |
| --- | --- | --- | --- | --- | --- | --- | --- | --- |
| Cc1cccc2[nH]c(-c3cccc(-c4ccc(NC(=O)CN5CCN(C)CC5)cc4)c3)nc12 | 99% (active) | 45% | -8 | 101% (active) | inactive | inactive | inactive | inactive |
| CCCCCCCc1c(C)[nH]c2cc(OC)ccc2c1=O | 98% (active) | 5% | -5 | 99% (active) | inactive | inactive | inactive | inactive |
| COc1ccc2ncc(F)c([C@H](O)CN3CCC(NCc4ccc5c(c4)NC(=O)CS5)CC3)c2c1 | 98% (active) | 7% | -13 | 102% (active) | inactive | inactive | inactive | inactive |
| OC1(c2ccccc2)c2cc(Cl)ccc2OC1c1nc2c(Cl)ccc(Cl)c2o1 (stereo not given) | 89% (active) | 7% | -6 | 98% (active) | inactive | inactive | inactive | inactive |
| Cc1cc(C)n(Cc2ccc(C(=O)NCC3CCCCC3)cc2)n1 | 1% | 0% | 2 | 95% (active) | inactive | inactive | inactive | inactive |
| CCCCCCCN1CC[C@H](NC(=O)Nc2ccnc3ccc(OC)cc23)[C@H](CO)C1 | 69% (active) | 23% | -3 | 94% (active) | inactive | inactive | inactive | inactive |
| O=C(Nc1ccc(C(F)(F)F)cc1)c1ccc(S(=O)(=O)NC2CCN(Cc3ccccc3)C2)cc1 (stereo not given) | 5% | 42% | 5 | 101% (active) | inactive | inactive | inactive | inactive |
| CC(=O)Nc1ccc(Nc2cc(C)nc(Nc3ccc(NC(C)=O)cc3)n2)cc1 | 65% (active) | 4% | -2 | 99% (active) | inactive | inactive | inactive | inactive |
| NCc1ccc(CNCc2cccc(-c3cccc(-c4nc5ccc(F)cc5[nH]4)c3)c2)cc1 | 34% | 15% | -2 | 101% (active) | inactive | inactive | inactive | inactive |
| CCCC[C@@H](C(=O)NCCc1ccc(Cl)cc1)N1C(=O)CCC1C(=O)Nc1ccc(Cl)c(Cl)c1 (stereo not given in full) | 2% | 4% | 2 | 95% (active) | inactive | inactive | inactive | inactive |
| O=C(NC1CCCCCC1)C1CCCN(C(=O)c2ccc(O)c(-c3ccc(Cl)c(Cl)c3)c2)C1 (stereo not given) | 21% | 5% | -2 | 98% (active) | inactive | inactive | inactive | inactive |
| CC1(C)N=C(N)N=C(N)N1OCCCc1cccc(C(F)(F)F)c1 | 95% (active) | 62% (active) | -3 | 95% (active) | inactive | inactive | inactive | inactive |
| CCOc1ccc(C(=O)Nc2cc(Br)c3c(c2)CNCC3)cc1Br | 21% | 18% | 0 | 96% (active) | inactive | inactive | inactive | inactive |
| Cc1ccc(Nc2nc(C)cc(N3CCN(c4ccccc4)CC3)n2)cc1 | 72% (active) | 4% | 3 | 93% (active) | inactive | inactive | inactive | inactive |
| CCSc1ccccc1CON1C(N)=NC(N)=NC1(C)C | 10% | 62% (active) | -3 | 96% (active) | inactive | inactive | inactive | inactive |
| O=C(Nc1ccc(-n2ccc(C(F)(F)F)n2)cc1)c1cccs1 | 67% (active) | 6% | -6 | 89% (active) | inactive | inactive | inactive | inactive |
| O=C(Nc1cccc(-c2ccc(-c3nc4ccccc4[nH]3)cc2)c1)c1cnn2cccnc12 | 1% | 9% | -3 | 87% (active) | inactive | inactive | inactive | inactive |
| FC(F)(F)c1cccc(CNCC2CCN(Cc3ccc4c(c3)OCO4)CC2)c1 | 19% | 21% | 1 | 100% (active) | inactive | inactive | inactive | inactive |
| COc1ccc2nccc([C@@H](O)CN3CCC(NCc4ccc5c(c4)N(C)C(=O)CO5)CC3)c2c1 | 95% (active) | -3% | 6 | 101% (active) | inactive | inactive | inactive | inactive |
| CC(=O)Oc1cc(C)ccc1C1CCN(CCCCNC(=O)c2ccc(-c3ccc(C(F)(F)F)cc3)cc2)CC1 | 94% (active) | 54% (active) | -7 | 100% (active) | inactive | inactive | inactive | inactive |

| SMILES | growth inhibition [1] | inhibition [2] | inhibition [3] [%] | growth inhibition [4] | outcome [5] | outcome [6] | outcome [7] | outcome [8] |
| --- | --- | --- | --- | --- | --- | --- | --- | --- |
| COc1ccc(CNc2ccnc(-n3cnc4cc(C)c(C)cc43)n2)cc1Cl | 100% (active) | 6% | -8 | 100% (active) | inactive | inactive | inactive | inactive |
| COC(=O)c1ccc(Nc2nccc(Nc3ccc(Oc4ccccc4)cc3)n2)cc1 | 15% | -10% | 7 | 93% (active) | inactive | inactive | inactive | inactive |
| COc1cc(CCNc2nc(NCc3ccccc3-c3ccccc3)nc(N3CCC(N)CC3)n2)ccc1O | 70% (active) | 25% | -4 | 100% (active) | inactive | inactive | inactive | inactive |
| COc1cccc2c(Oc3ccccc3C)ccnc12 | 45% | -7% | 4 | 85% (active) | inactive | inactive | inactive | inactive |
| O=C(/C=C/c1ccc(Cl)cc1)NCCCCCN1CCC(C(=O)Nc2ccc(Cl)c(Cl)c2)CC1 | -4% | 47% | -3 | 100% (active) | inactive | inactive | inactive | inactive |
| CC(=O)c1ccc(-c2cccc3c(CC(=O)Nc4ccc5nccc(N6CCN(C)CC6)c5c4)cccc23)cc1 | 96% (active) | 3% | -11 | 101% (active) | inactive | inactive | inactive | inactive |
| Cc1cc(NC(=O)NCCN2CCC(NS(=O)(=O)c3ccccc3F)CC2)c2ccccc2n1 | 44% | 0% | -4 | 81% (active) | inactive | inactive | inactive | inactive |
| C#CC(C)(CO)N1CCCC1 (stereo not given) | 1% | 10% | -4 | 95% (active) | inactive | inactive | inactive | inactive |
| COc1ccc(NC(=O)CCNc2cc(C)nc(NCc3ccccc3C)n2)cc1 | 61% (active) | 7% | -1 | 94% (active) | inactive | inactive | inactive | inactive |
| O=C(NC1CCCCC1)N(Cc1ccccc1-c1ccc(CNCCc2ccccc2)cc1)C1CCN(Cc2ccccc2)CC1 | 92% (active) | 96% (active) | -6 | 90% (active) | inactive | inactive | inactive | inactive |
| O=S1N=C(NCCCN(Cc2cccs2)c2ccccn2)C(NCc2ccccc2)=N1 (stereo not given) | 25% | 10% | 0 | 92% (active) | inactive | inactive | inactive | inactive |
| CN(C)CCN(Cc1ccc(-c2ccc(CNCCc3ccccc3)cc2)nc1)C(=O)CCC1CCCC1 | 89% (active) | 98% (active) | -3 | 96% (active) | inactive | inactive | inactive | inactive |
| NC(=O)c1cccc(C(=O)Nc2cccc(-c3ccc(-c4nc5ccc(C(F)(F)F)cc5[nH]4)cc3)c2)c1 | 78% (active) | 83% (active) | -1 | 100% (active) | inactive | inactive | inactive | inactive |
| Cc1cccc2c3c([nH]c12)C1(CCN(CCc2ccccc2)CC1)NC(C(=O)NCc1ccccc1)C3 (stereo not given) | 52% (active) | 10% | -9 | 86% (active) | inactive | inactive | inactive | inactive |
| Cc1cc(C2CCN(CCCCNC(=O)c3ccc(-c4ccc(C(F)(F)F)cc4)cc3)CC2)c(C)cc1OCC(N)=O | 44% | 34% | -7 | 91% (active) | inactive | inactive | inactive | inactive |
| CC(C)(C)NC(=O)C(c1ccc(F)cc1)N(C(=O)c1ccc(CN2CCOCC2)o1)c1ccc(C2CCCCC2)cc1 (stereo not given) | 68% (active) | 0% | -12 | 87% (active) | inactive | inactive | inactive | inactive |
| Oc1cccc(Nc2ccnc3cc(-c4ccccn4)ccc23)c1 | 98% (active) | 24% | -3 | 96% (active) | inactive | inactive | inactive | inactive |
| Cn1c(NC(=O)C2CCCN(C(=O)c3ccc(O)c(-c4ccc(Cl)c(Cl)c4)c3)C2)nc2ccccc21 (stereo not given) | 99% (active) | 0% | -3 | 98% (active) | inactive | inactive | inactive | inactive |
| CN(CCN)Cc1cccc(-c2cccc(-c3nc4ccc(C(F)(F)F)cc4[nH]3)c2)c1 | 98% (active) | 22% | 0 | 99% (active) | inactive | inactive | inactive | inactive |
| O=C(NCCc1cccc(F)c1)c1ccc(N2CCN(c3ccncc3)CC2)cn1 | 7% | 4% | -3 | 94% (active) | inactive | inactive | inactive | inactive |
